Experimental findings from PubChem BioAssay (NCI) are described below.

Holding throughout (assay): NCI-60 one-dose screen, 48 h (100 = growth as untreated, 0 = no growth, -100 = all killed)
The test system of assay [1] is SK-MEL-2 melanoma. Conditions: 10 µM.
In assay [2] the test system is EKVX NSCLC. Particulars: 10 µM.
For assay [3], the system named is SN12C renal. Conditions: 10 µM.
Assay [4] deals with UO-31 renal. Particulars: 10 µM.
Assay [5] deals with TK-10 renal. Conditions: 10 µM unless noted.
The test system of assay [6] is ACHN renal. Particulars: 10 µM.
The subject of assay [7] is CAKI-1 renal. Conditions: 10 µM.
For assay [8], the system named is A498 renal. Particulars: 10 µM.
Assay [9] relates to CCRF-CEM leukemia. Conditions: 10 µM.
Assay [10] concerns MOLT-4 leukemia. Particulars: 10 µM.

Compounds without any hit were thinned out: in the full panel of roughly 83,000, 20% have a hit.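 Cells were grown in 96-well plates and exposed to the test compound at a single concentration for 48 hours; results are reported as percent growth, with values below 10 considered active.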 Values without a mark were called inactive. Active and inactive are the calls of the source. Where a SMILES comes first, the peptide text is derived from it. Bridges are numbered along the chain shown (N, C = ends). [ ]: non-standard residue; d: D form. The star is where a group is joined. ξ: configuration not given here. ξNMePhe(4-NMe2) = CNC(Cc1ccc(N(C)C)cc1)C(=O)O; Picolinoyl(3-OH) = O=C(c1ncccc1O)*; ξPip(4-oxo) = O=C1CCNC(C(=O)O)C1; Phg = N[CH](C(=O)O)c1ccccc1; Abu = CC[CH](N)C(=O)O

Turning to `Brc1cnc2ccccc2c1`, the growth was 100% in assay [1]; 103% in [2]; 98.4% in assay [3]; 78.2% in assay [4]; 102% in assay [5]; 98.2% in assay [6]. Moreover, the growth in [7] was 97.7%; in assay [8], 99%; in assay [9] it was 108%; in [10] it was 101%.
In the case of `NNc1ccccc1C(=O)O`, the growth in [1] is 102%; in [2] it was 116%; in assay [3], 116%; in assay [4], 87.9%; in [5] it was 110%; in assay [6] it was 98.9%. Also, the figures for the growth in [7], in assay [8] and in assay [10] were 110%, 98.1% and 107%, respectively.
With `Cc1cccc([N+](=O)[O-])c1Cl`, the growth in assay [1] is 109%; in [2], 96.8%; in assay [3], 106%; in assay [4], 87.3%; in assay [5], 119%; in [6], 97.4%. For the same compound, the growth in [7] is 92.3%; in assay [8], 94.5%; in [9], 99%; in assay [10] it was 122%.
As to `CC1(C)N=C(N)N=C(N)N1c1ccc(Cl)cc1`, the growth was 71% in [1]; 48.4% in assay [2]; 41.4% in assay [3]; 85.9% in [4]; 69.7% in assay [5]; 67.4% in [6]. Further, the growth in assay [7] was 99.9%; in assay [8] it was 120%; in assay [10], 53.6%.
For the compound `O/N=C/c1ccc(O)cc1O`, the growth in assay [1] is 92.9%; in assay [2] it was 102%; in assay [3] it was 98%; in [4], 99%; in assay [5], 102%; in assay [6], 95.9%. Also, the growth in [7] was 101%; in [8], 85.9%; in [9] it was 86.5%; in assay [10], 102%.
With `Cc1cc(C)c(CC(=O)O)c(C)c1`, the growth is 100% in assay [1]; 98.3% in assay [2]; 113% in assay [3]; 94.3% in assay [4]; 106% in assay [5]; 102% in assay [6]. The growth in [7] was 93.3%; in [8], 84.4%; in assay [9] it was 103%; in [10], 98.5%.
Regarding `O=C(O)c1ccnc(Br)c1`, the growth in [1] was 105%; in [2], 98.1%; in assay [3] it was 113%; in assay [4] it was 91.4%; in assay [5], 104%; in assay [6], 108%. In addition, the growth was 97.8% in assay [7], 88.7% in assay [8], 112% in assay [9] and 116% in assay [10].
Consider `[O-][N+](=Nc1cccc(Cl)c1)c1cccc(Cl)c1`, for which the growth was 112% in assay [1]; 88.8% in assay [2]; 93% in assay [3]; 72.8% in [4]; 108% in [5]; 94.3% in assay [6]. Also, the growth in assay [7] was 96.4%; in assay [8], 103%; in assay [9] it was 111%; in assay [10], 125%.
On to `O=c1[nH][nH]c(=O)c2cc([N+](=O)[O-])ccc12`, for which the growth is 103% in assay [1]; 106% in assay [2]; 108% in assay [3]; 85.7% in [4]; 104% in [5]; 107% in [6]. Moreover, the growth is 96.8% in assay [7], 117% in assay [8], 100% in [9] and 100% in assay [10].
For the compound `CC(=O)OCCC(C)CCC=C(C)C` (stereo not given), the growth was 98.1% in [1]; 100% in assay [2]; 101% in [3]; 88% in assay [4]; 106% in assay [5]; 104% in assay [6]. Moreover, the growth is 103% in assay [7], 100% in [8], 104% in assay [9] and 114% in [10].
Regarding `CC1=NN(c2ccccc2)C(=O)/C1=C\N1CC(=O)NC1=S`, the growth is 108% in [1]; 105% in assay [2]; 101% in assay [3]; 92% in assay [4]; 122% in assay [5]; 98.8% in [6]. Moreover, the growth in assay [7] is 98%; in assay [8], 92.9%; in [10] it was 102%.
Regarding `CCC(O)CC(CC)CO` (stereo not given), the growth in assay [1] was 134%; in [2], 93.7%; in assay [3], 111%; in assay [4], 94.6%; in assay [5], 111%; in [6] it was 105%. Further, the growth in assay [7] was 96.6%; in assay [8], 99.2%; in [9], 96.2%; in assay [10], 102%.
As for `O=[N+]([O-])c1ccc(S(=O)(=O)NN=C2CCCCC2)cc1`, the growth was 147% in assay [1]; 104% in assay [2]; 103% in assay [3]; 67.8% in [4]; 128% in assay [5]; 100% in [6]. Further, the growth in assay [7] is 92.5%; in [8], 123%; in assay [10], 98.7%.
`CC1(C)/C(=C\CO)C2CCC1C2` (stereo not given): the growth in assay [1] is 105%; in assay [2], 113%; in assay [3] it was 99.4%; in [4] it was 78.5%; in [5], 89.7%; in assay [6], 112%. For the same compound, the figures for the growth in [7], in assay [9] and in assay [10] were 102%, 92.3% and 107%, respectively.
For `CCC1NC(=O)C(NC(=O)c2ncccc2O)C(C)OC(=O)C(c2ccccc2)NC(=O)C2CC(=O)CCN2C(=O)C(Cc2ccc(N(C)C)cc2)N(C)C(=O)C2CCCN2C1=O` (stereo not given) (tested in a mixture with another compound) ({Picolinoyl(3-OH)}-T[Abu]P[ξNMePhe(4-NMe2)][ξPip(4-oxo)][Phg]; ester 1-C; configuration not given here), the growth in [1] is 95.9%; in assay [2], 41%; in assay [3] it was 75%; in assay [4] it was 90.8%; in [5], 91%; in assay [6] it was 47.5%. The growth in assay [7] is 50.8%; in assay [9], 32%; in assay [10], 42.2%.
On to `CC1(O)CCCCC1O` (stereo not given), for which the growth was 91.8% in assay [1]; 114% in [2]; 95.1% in assay [3]; 79.3% in [4]; 125% in assay [5]; 102% in assay [6]. The growth in [7] was 102%; in [9], 107%; in [10] it was 103%.
As for `CCOc1ccc(/C=C/C(=O)c2ccccc2)cc1`, the growth in assay [1] is 91.9%; in assay [2], 107%; in assay [3], 95.7%; in assay [4] it was 84%; in assay [5] it was 97.6%; in assay [6] it was 108%. In addition, the figures for the growth in [8], in assay [9] and in assay [10] were 88.8%, 55.9% and 77.6%, respectively.
In the case of `COc1cc(C(N)=O)cc(OC)c1OC`, the growth was 114% in assay [1]; 102% in [2]; 96.1% in assay [3]; 82.5% in [4]; 111% in assay [5]; 105% in assay [6]. Further, the growth in assay [7] is 91%; in assay [9], 103%; in [10], 84.5%.
`COc1cc2c(cc1O)CC[C@@H]1C2CC[C@@]2(C)C1CC[C@@H]2O` (stereo not given in full): the growth in assay [1] is 71.1%; in [2], 37.9%; in assay [3], 53.2%; in [4] it was 41.8%; in assay [5], 63%; in assay [6], 61.9%. The growth in assay [7] is 33.7%; in assay [9] it was 8.85% (active); in assay [10], 31.8%.
As to `COc1cc(C(=O)NC(=S)Nc2ccc3ccccc3c2)cc(OC)c1OC`, the growth was 83.6% in [1]; 102% in assay [2]; 104% in assay [3]; 66.7% in [4]; 117% in assay [5]; 93.7% in [6]. In addition, the values for the growth in assay [7], in assay [9] and in assay [10] were 75.1%, 98.6% and 89.4%, respectively.
Take `Cc1ccc(/C(C#N)=C/c2ccc3c(c2)OCO3)cc1`: the growth in [1] was 43.3%; in assay [2] it was 87.3%; in [3], 90.6%; in [4], 64.3%; in assay [5], 80.8%; in [6], 95.3%. In addition, the growth was 53.6% in assay [7], 65.8% in assay [9] and 63.6% in assay [10].
As for `CCOC(=O)c1cc2cccc(OC)c2oc1=O`, the growth in assay [1] is 74.9%; in assay [2] it was 107%; in assay [3], 107%; in [4], 105%; in assay [5] it was 110%; in [6], 117%. Besides, the growth was 132% in assay [7], 91.7% in assay [9] and 89.9% in [10].
For `Nc1ccc(N=Nc2ccc(O)cc2)c(N)n1`, the growth in assay [1] was 97.1%; in [2], 67.6%; in [3], 72.8%; in assay [4], 34.7%; in assay [5] it was 93.7%; in assay [6] it was 26.3%. Also, the growth in [7] was 39.1%; in [9] it was 37.4%; in assay [10], 46.1%.
Consider `Oc1ccc(Cc2ccccc2)c2cccnc12`, for which the growth was 12.1% in assay [1]; 28.3% in [2]; 20.5% in assay [3]; -14.4% (active) in [4]; 9.22% (active) in [5]; 11.5% in [6]. In addition, the growth in assay [7] was -6.16% (active); in assay [9], 1.19% (active); in assay [10] it was 3.7% (active).
Turning to `NC(=O)NC(=O)c1ccc(Cl)cc1`, the growth in assay [1] was 92.2%; in [2], 101%; in assay [3], 104%; in assay [4] it was 77%; in assay [5], 100%; in assay [6], 105%. For the same compound, the growth in assay [7] is 94.1%; in [8], 102%; in assay [10] it was 102%.
Regarding `O=[N+]([O-])c1ccccc1N=Nc1ccc(O)cc1O`, the growth is 134% in assay [1]; 116% in [2]; 107% in [3]; 66.3% in assay [4]; 140% in assay [5]; 109% in assay [6]. Also, the growth in assay [7] was 95.1%; in [8], 139%; in assay [10], 101%.
On to `COc1cc(C2NC(=O)C(C#N)=C(Nc3cccc(C)c3)S2)ccc1O` (stereo not given), for which the growth was 123% in assay [1]; 94.9% in [2]; 90.3% in [3]; 94.8% in assay [4]; 106% in assay [5]; 101% in assay [6]. The results for the growth in assay [8], in assay [9] and in assay [10] were 112%, 76% and 93%, respectively.
For the compound `O=c1cc(-c2ccccc2)nc2cc(-c3ccco3)[nH]n12`, the growth was 102% in [1]; 89.7% in assay [2]; 96% in [3]; 74.6% in assay [4]; 124% in assay [5]; 91% in assay [6]. Moreover, the results for the growth in assay [8], in assay [9] and in [10] were 82.1%, 78.7% and 87%, respectively.
For the compound `O=c1cc2oc3cc(O)c(O)cc3c(-c3ccccc3O)c-2cc1O`, the growth in assay [1] was 110%; in [2], 84%; in assay [3] it was 66.4%; in assay [4], 34.9%; in [5] it was 108%; in [6], 24%. In addition, the values for the growth in [8], in assay [9] and in assay [10] were 48%, 11% and 63.8%, respectively.
